Assay results reported in ChEMBL document CHEMBL4513216, “Probing the Open Global Health Chemical Diversity Library for Multistage-Active Starting Points for Next-Generation Antimalarials” (ACS Infect Dis, 2020).
Screen size: about 69,000 compounds; about 8,600 (12%) showed an effect of 50% or more. What follows is part of a selection rich in strong results, with near analogues and random picks from the rest.

Test system: Plasmodium berghei
Test: Screen against P. berghei liver stage (PbLuc), transformed with Luciferase, at 10uM
Type: functional, HepG2
Details: tested at 10 uM

SMILES	INHIBITION [%]
CCc1noc(CN2CCC(NC(=O)c3ccc(C)s3)CC2)n1	-30
Cc1ccc(C)c(CC(=O)NC2CCS(=O)(=O)CC2)c1	41.5
O=C1CC(c2ccccc2)C2(CCN(CC3CC3)CC2)N1 (centres undefined)	31.2
Cc1cccc(CN(Cn2nc(C)c3c(C)onc3c2=O)C2CC2)c1	-18.9
Cc1c(Cn2cc(Cl)c(N)n2)cnn1C	17.8
N#Cc1cnc(NCc2ccc(C(=O)NC3CC3)cc2)c(Cl)c1	-32.9
CC(=O)NCC(=O)N1CCN(CC2CC2)c2ncccc2C1	27.9
O=C(N1CCCC1)N1CCC2(CCN(Cc3ccccn3)C2=O)C1 (centres undefined)	15.6
COc1ccc2nnc(CCCC(=O)Nc3nc4c(s3)CCC4)n2n1	38.4
COc1ccccc1N1CCC(CNCc2ccc(C#N)cc2)C1 (centres undefined)	40.9
Cc1cn[nH]c1C1COCCN1Cc1c[nH]cn1 (centres undefined)	35.6
CCc1ccc(NC(=O)c2cnc(N3CCCC3)nc2C)cc1	-55.4
CC(C)CNC(=O)N1CCC2(CC1)OC(C(N)=O)Cn1ccnc12 (centres undefined)	39.4
CC(C)n1ncc2c1NC(=O)CC21C(=O)Nc2c(Cl)cc(Br)cc21 (centres undefined)	-23.7
Cc1cc2n(n1)CCN(c1nc(N)nc3c1CCNCC3)C2	12.1
Cc1c[nH]c(C2CN(Cc3ccccc3C(=O)O)CCO2)n1 (centres undefined)	26.7
Cc1ccc(NC2CCN(C(=O)C(C(C)C)n3cncn3)CC2)nn1 (centres undefined)	31.2
CNc1cc(CNC(=O)c2cccnc2)nc(-c2ccncc2)n1	27.8
N#Cc1cc2c(nc1O)CCCCC2	23.4
COCc1cc(O)nc(C2CCCN(Cc3cc(OC)ccc3F)C2)n1 (centres undefined)	52.3
O=C1CCN(C(=O)CCc2ccc(Cl)cc2Cl)CCN1	4.97
CNc1cccc(CC2COCCN(C(=O)c3cnn(C)c3)C2)n1 (centres undefined)	27.15
Cc1nc(C(=O)N2CCOC(Cc3ccccc3)C2)co1 (centres undefined)	-48.5
c1ccc2c(NCC3(N4CCOCC4)CCSC3)ncnc2c1 (centres undefined)	94.5
CC(NCc1cc(O)c2cccc(F)c2n1)c1ccccc1O (centres undefined)	25
COc1cc(CNc2nc3c(c(=O)[nH]2)CCNC3)cc(OC)c1OC	57.8
COc1ccc(C2Nc3cc(Cl)ccc3C3=NCCN32)cc1CO (centres undefined)	46

SMILES	INHIBITION [%]
COCCNC(=O)C1CN(Cc2cccnc2)Cc2ccnn2C1 (centres undefined)	35.7
Cc1ccccc1C(=O)N1CCC2(CCC(C(=O)NCC3CC3)O2)CC1 (centres undefined)	-3.58
COC[C@]12COC[C@H]1CN(Cc1ccc3c(c1)OCO3)C2	35.8
O=C(C1CC1)N1CCC(Oc2ccccc2Cl)CC1	88.1
CC(C)C[C@H](NC(=O)NC1CCS(=O)(=O)C1)C(=O)NCc1cccnc1 (some centres undefined)	44.9
c1cncc(-c2noc(CNC3CCc4ncnn4C3)n2)c1 (centres undefined)	29.4
c1cnnc(N2CCCC2CNCc2nc(-c3ccsc3)no2)c1 (centres undefined)	27.9
COc1cc(NC(=O)C2CC(=O)N(c3cccc(Br)c3)C2)ncn1 (centres undefined)	63.8
Cn1cc(C[C@H]2[C@H](N3CCOCC3)CCN2C2CCOCC2)cn1	0.804
CC1CCN(c2nc3c(cnn3-c3ccccc3)c(=O)[nH]2)CC1	89.6
CCOCC1CN(S(=O)(=O)CC)Cc2cnn(CC3CC3)c21 (centres undefined)	31.7
Cc1noc(CN2CC=C(c3c[nH]c4ncccc34)CC2)n1	74.7
CS(=O)(=O)N1CC2(CCN(C3CCCCC3)C2)Cc2ccccc21 (centres undefined)	40.8
CC1Cc2cc(-c3cncn3CC(=O)NC(C)(C)C)ccc2N1C (centres undefined)	52
Cc1cnc(C)c(N2CCN(CCCc3ccncc3)CC2)n1	76
O=C(Nc1ccccc1N1CCOC1=O)N1CCc2sccc2C1	18.4
O=C(NCCN1CCCC1)c1nc2c(o1)CN(C(=O)c1cccnc1)C2	-42.8
Cn1cc(-c2nnc3sc(C4CC4)nn23)cn1	0.87
CC(C)COC[C@@H]1CC[C@H]2[C@H](CCN2C(=O)c2ccncc2F)O1	13.5
Cc1ncccc1-c1cc2cccnc2n1CCCNC(=O)C1CC1	25.8
CCN(Cc1ccccn1)Cc1cc(Cl)ccc1OC	39.1
NC(=O)COc1ccc(CNCc2cc(F)cc(F)c2)cc1	-28
Cc1cnn(C(C)C(=O)NCC2CCN(c3cnn(C)c(=O)c3)CC2)c1 (centres undefined)	-9.08
CSC(C)C(=O)N1CCCN(Cc2cnn(C(C)C)c2)CC1 (centres undefined)	-19.9
Cc1ccc(-c2cc(C(=O)NCCCc3csc(N)n3)[nH]n2)s1	56.5
Cc1occc1C(=O)N1CCC2(CCCN(Cc3cccs3)C2)C1 (centres undefined)	-60.9
Cc1ccc2nc(NCCCN3CCCCCC3=O)n(C)c(=O)c2c1	8.97
